These results are taken from ChEMBL document CHEMBL1961873, “Compounds: GSK PKIS; Assays: Nanosyn kinase panel” (2012).

In one assay the target is Activated CDC42 kinase 1 (Homo sapiens) (UniProt Q07912). To be noted: at 0.1 µM.
Sequence of Activated CDC42 kinase 1 (Homo sapiens) (Q07912 whole entry, looked up): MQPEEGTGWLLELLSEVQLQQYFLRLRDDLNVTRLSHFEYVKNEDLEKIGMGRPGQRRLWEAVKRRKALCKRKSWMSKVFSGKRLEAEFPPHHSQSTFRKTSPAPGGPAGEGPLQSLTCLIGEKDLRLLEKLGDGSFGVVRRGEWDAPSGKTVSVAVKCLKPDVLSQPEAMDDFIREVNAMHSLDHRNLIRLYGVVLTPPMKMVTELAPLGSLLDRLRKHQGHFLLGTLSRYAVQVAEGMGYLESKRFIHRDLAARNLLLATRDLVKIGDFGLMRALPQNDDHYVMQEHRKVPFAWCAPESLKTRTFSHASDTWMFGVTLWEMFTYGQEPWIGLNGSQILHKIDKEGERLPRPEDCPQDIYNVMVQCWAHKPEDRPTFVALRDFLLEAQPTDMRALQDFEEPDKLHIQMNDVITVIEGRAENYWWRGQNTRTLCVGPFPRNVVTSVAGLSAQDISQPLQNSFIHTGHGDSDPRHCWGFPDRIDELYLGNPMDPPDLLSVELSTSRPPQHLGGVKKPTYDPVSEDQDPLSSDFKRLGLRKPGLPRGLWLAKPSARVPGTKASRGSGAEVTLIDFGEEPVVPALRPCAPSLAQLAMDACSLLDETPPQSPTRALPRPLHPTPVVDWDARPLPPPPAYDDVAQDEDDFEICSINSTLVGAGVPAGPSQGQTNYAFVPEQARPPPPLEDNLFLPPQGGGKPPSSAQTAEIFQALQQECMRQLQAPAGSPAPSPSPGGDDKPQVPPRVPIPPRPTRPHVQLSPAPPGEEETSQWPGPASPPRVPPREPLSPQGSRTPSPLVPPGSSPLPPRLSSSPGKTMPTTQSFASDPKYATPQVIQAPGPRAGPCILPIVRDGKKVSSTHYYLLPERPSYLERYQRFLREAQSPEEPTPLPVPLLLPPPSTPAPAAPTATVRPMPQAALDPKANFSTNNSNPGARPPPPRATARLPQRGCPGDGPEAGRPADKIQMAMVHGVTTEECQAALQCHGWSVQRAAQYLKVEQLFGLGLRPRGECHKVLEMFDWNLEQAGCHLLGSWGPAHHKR
Consider `CCS(=O)(=O)c1ccc(OC)c(Nc2ncc(-c3cccc(OC)c3)o2)c1`, for which the inhibition came out at 2.52%.
Still for that read-out and setting: to `Cc1ccc2c(-c3ccnc(Nc4cccc(C(F)(F)F)c4)n3)c(-c3ccccc3)nn2n1` belongs 0.98%.
The same measure, in the same setting: to `CN(C)C(=O)O[C@H]1CN[C@H](C#Cc2cc3ncnc(Nc4ccc(OCc5cccc(F)c5)c(Cl)c4)c3s2)C1` belongs 1.42%; to `COc1cccc(-n2nc(C)c3c(N/N=C(\C)c4ccncc4)ncnc32)c1`, -0.22%.
With `CCn1c(-c2nonc2N)nc2ccc(F)cc21`, the inhibition amounted to 1.53%.
`Cc1cc(Cl)cc2c1NC(=O)C2=NNc1ccc(S(N)(=O)=O)cc1`: the inhibition stood at 0.54%.
Same read-out and setting: to `CN1CCN(C(=O)c2ccc(NC(=O)Nc3ccc(N(C)c4ccnc(Nc5ccc(CS(C)(=O)=O)cc5)n4)cc3)cc2)CC1` belongs 8.52%.
For the compound `C[C@@H](Oc1cc(-n2cnc3ccc(OCC4CCN(C)CC4)cc32)sc1C(N)=O)c1ccccc1C(F)(F)F`, the inhibition was 5.42%.
The same measure, in the same setting: to `Cc1nc(-c2ccccc2)n2nc(NCCCN3CCOCC3)ncc12` belongs 0.58%; to `CN(C)C(=O)O[C@@H]1CN[C@@H](C#Cc2cc3ncnc(Nc4ccc(OCc5cccc(F)c5)c(Cl)c4)c3s2)C1`, -0.35%.
Still for that read-out and setting: the value for `c1ccc(Nc2ncc(-c3ccccc3)o2)cc1` was 1.38%.
Regarding `COc1cccc(-n2ncc3c(N/N=C/c4ccc(S(C)(=O)=O)cc4)ncnc32)c1`, the inhibition was 1.34%.
Take `OCc1ccc(-c2nc(-c3ccccn3)c(-c3ccc4c(c3)OCO4)[nH]2)cc1`: the inhibition was 1.72%.
Same read-out and setting: the value for `c1ccc(Cc2nc3ccc(Nc4ncnc5ccccc45)cc3[nH]2)cc1` was 1.45%.
Take `CC(C)c1ccc2c(c1)NC(=O)/C2=N/Nc1ccc(S(N)(=O)=O)cc1`: the inhibition came out at 0.13%.
Still for that read-out and setting: the value for `NC(=O)c1cccc(Nc2nccc(Nc3cccc(F)c3)n2)c1` was 2.29%.
Still for that read-out and setting: the value for `COc1cc2ncn(-c3cc(OCc4ccccc4S(C)(=O)=O)c(C#N)s3)c2cc1OC` was 6.02%; that for `COc1cccc(-n2ncc3c(N/N=C/c4ccc(C)cc4)ncnc32)c1` was 0.47%; that for `CN(C)CCCn1c(-c2nonc2N)nc2cnccc21` was 0.54%.
The same measure, in the same setting: the value for `O=C1Nc2ccc(-c3cccnc3)cc2C1=Cc1cc(Br)c(O)c(Br)c1` was 1.09%.
On to `N#Cc1c(NC(=O)c2ccccc2F)sc2c1CCCC2`, for which the inhibition is -0.05%.
Take `CCOc1nccc2c1nc(-c1nonc1N)n2CC`: the inhibition was 3.04%.
On the same count and under the same terms, the value for `COC(=O)c1cncc(/C=C/c2c(C)cc(O)cc2C)c1` was 1.2%; that for `Cc1cc(O)cc(C)c1/C=C/c1cncc(C(=O)N(C)C)c1` was 1.45%.
Same read-out and setting: to `NS(=O)(=O)c1ccc(NC=C2C(=O)Nc3ccc4ncsc4c32)cc1` belongs 1.41%; to `CN(c1ccc(NC(=O)Nc2ccc(OC(F)(F)F)cc2)cc1)c1ccnc(Nc2cccc(S(N)(=O)=O)c2)n1`, 0.67%.
Same read-out and setting: the value for `Cc1ccc(Nc2ccnc(Nc3cccc(C(N)=O)c3)n2)cc1O` was 3.73%.
As to `CC(C)c1ccc(Nc2nccc(-c3cnn4ncccc34)n2)cc1`, the inhibition came to 0.39%.
Same read-out and setting: the value for `NS(=O)(=O)c1cccc(Nc2cc(-c3ccc(F)cc3)n[nH]2)c1` was 0.5%; that for `Cc1ccc(NC(=O)CC2CC2)cc1-c1ccc(C(=O)NCC2CC2)cc1` was 0.82%; that for `N#Cc1cccc(Nc2nccc(-c3cnn4ncccc34)n2)c1` was 2.35%.
As to `NS(=O)(=O)c1ccc(N/N=C2\C(=O)Nc3ccc(Cl)cc32)cc1`, the inhibition was 0.4%.
Turning to `Nc1ccc(C#Cc2cncnc2Nc2ccc(OCc3cccc(F)c3)c(Cl)c2)cc1`, the inhibition came to 1.62%.
On the same count and under the same terms, the value for `Nc1nccc(-c2c(-c3ccc(F)cc3)nn3cc(C(F)(F)F)ccc23)n1` was -0.73%.

A further assay shares this target. The following applies: at 1 µM.
In the case of `CCS(=O)(=O)c1ccc(OC)c(Nc2ncc(-c3cccc(OC)c3)o2)c1`, the inhibition is 15.3%.
Same read-out and setting: to `Cc1ccc2c(-c3ccnc(Nc4cccc(C(F)(F)F)c4)n3)c(-c3ccccc3)nn2n1` belongs 2.35%; to `CN(C)C(=O)O[C@H]1CN[C@H](C#Cc2cc3ncnc(Nc4ccc(OCc5cccc(F)c5)c(Cl)c4)c3s2)C1`, 1.79%.
As to `COc1cccc(-n2nc(C)c3c(N/N=C(\C)c4ccncc4)ncnc32)c1`, the inhibition was 0.84%.
On the same count and under the same terms, to `CCn1c(-c2nonc2N)nc2ccc(F)cc21` belongs 3.08%; to `Cc1cc(Cl)cc2c1NC(=O)C2=NNc1ccc(S(N)(=O)=O)cc1`, 1.92%.
Still for that read-out and setting: to `CN1CCN(C(=O)c2ccc(NC(=O)Nc3ccc(N(C)c4ccnc(Nc5ccc(CS(C)(=O)=O)cc5)n4)cc3)cc2)CC1` belongs 61%; to `C[C@@H](Oc1cc(-n2cnc3ccc(OCC4CCN(C)CC4)cc32)sc1C(N)=O)c1ccccc1C(F)(F)F`, 46.1%.
For the compound `Cc1nc(-c2ccccc2)n2nc(NCCCN3CCOCC3)ncc12`, the inhibition was 1.15%.
Still for that read-out and setting: to `CN(C)C(=O)O[C@@H]1CN[C@@H](C#Cc2cc3ncnc(Nc4ccc(OCc5cccc(F)c5)c(Cl)c4)c3s2)C1` belongs -0.22%.
Same read-out and setting: the value for `c1ccc(Nc2ncc(-c3ccccc3)o2)cc1` was 0.93%.
Still for that read-out and setting: to `COc1cccc(-n2ncc3c(N/N=C/c4ccc(S(C)(=O)=O)cc4)ncnc32)c1` belongs 1.96%; to `OCc1ccc(-c2nc(-c3ccccn3)c(-c3ccc4c(c3)OCO4)[nH]2)cc1`, 2.78%; to `c1ccc(Cc2nc3ccc(Nc4ncnc5ccccc45)cc3[nH]2)cc1`, 3.26%.
For the compound `CC(C)c1ccc2c(c1)NC(=O)/C2=N/Nc1ccc(S(N)(=O)=O)cc1`, the inhibition was 4.69%.
Same read-out and setting: the value for `NC(=O)c1cccc(Nc2nccc(Nc3cccc(F)c3)n2)c1` was 22.2%.
Same read-out and setting: the value for `COc1cc2ncn(-c3cc(OCc4ccccc4S(C)(=O)=O)c(C#N)s3)c2cc1OC` was 38%; that for `COc1cccc(-n2ncc3c(N/N=C/c4ccc(C)cc4)ncnc32)c1` was 5.39%.
The same measure, in the same setting: the value for `CN(C)CCCn1c(-c2nonc2N)nc2cnccc21` was 0.77%; that for `O=C1Nc2ccc(-c3cccnc3)cc2C1=Cc1cc(Br)c(O)c(Br)c1` was 3.05%; that for `N#Cc1c(NC(=O)c2ccccc2F)sc2c1CCCC2` was 3%.
`CCOc1nccc2c1nc(-c1nonc1N)n2CC`: the inhibition was 7.54%.
Still for that read-out and setting: the value for `COC(=O)c1cncc(/C=C/c2c(C)cc(O)cc2C)c1` was 5.39%; that for `Cc1cc(O)cc(C)c1/C=C/c1cncc(C(=O)N(C)C)c1` was 2.24%.
On the same count and under the same terms, the value for `NS(=O)(=O)c1ccc(NC=C2C(=O)Nc3ccc4ncsc4c32)cc1` was 9.93%; that for `CN(c1ccc(NC(=O)Nc2ccc(OC(F)(F)F)cc2)cc1)c1ccnc(Nc2cccc(S(N)(=O)=O)c2)n1` was 4.69%.
The same measure, in the same setting: to `Cc1ccc(Nc2ccnc(Nc3cccc(C(N)=O)c3)n2)cc1O` belongs 28.8%.
As to `CC(C)c1ccc(Nc2nccc(-c3cnn4ncccc34)n2)cc1`, the inhibition was 2.14%.
Same read-out and setting: the value for `NS(=O)(=O)c1cccc(Nc2cc(-c3ccc(F)cc3)n[nH]2)c1` was 2.57%; that for `Cc1ccc(NC(=O)CC2CC2)cc1-c1ccc(C(=O)NCC2CC2)cc1` was 3.94%; that for `N#Cc1cccc(Nc2nccc(-c3cnn4ncccc34)n2)c1` was 11.7%.
In the case of `NS(=O)(=O)c1ccc(N/N=C2\C(=O)Nc3ccc(Cl)cc32)cc1`, the inhibition stood at 3.7%.
Still for that read-out and setting: to `Nc1ccc(C#Cc2cncnc2Nc2ccc(OCc3cccc(F)c3)c(Cl)c2)cc1` belongs 1.81%; to `Nc1nccc(-c2c(-c3ccc(F)cc3)nn3cc(C(F)(F)F)ccc23)n1`, 0.6%.

As usually defined, the inhibition is the drop in the measured response relative to a control, in per cent.
